Test results: PubChem BioAssay (NCI)
This is part of a sample that, as a whole, favours compounds with a hit. Of some 79,000 tested, about 15% had one in any assay. The source made the active and inactive calls. Rule as the data show it: active = growth inhibition above about 70%; inactive = the rest.

Legend:
[1] = NCI Yeast Anticancer Drug Screen. Data for the rad52 strain (AID 147);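 also: 0% = growth of vehicle-treated control cultures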; conditions: S. cerevisiae rad52 mutant growth inhibition, active compounds read high
How it was run: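 Here a repair-compromised yeast strain receives each compound; its growth is then quantified and normalised to vehicle-only controls.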

[2] = NCI Yeast Anticancer Drug Screen. Data for the rad50EPP+ strain (AID 151);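 also: 0% = growth of vehicle-treated control cultures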; conditions: S. cerevisiae rad50 mutant strain, active compounds read high
How it was run: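 Read-out is yeast growth inhibition relative to vehicle; cells used were the rad50EPP+ strain.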

[3] = NCI Yeast Anticancer Drug Screen. Data for the mgt1 strain (AID 153); conditions: S. cerevisiae mgt1 mutant growth inhibition, active compounds read high
How it was run: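 Measured: inhibition of mgt1 yeast growth by compound, normalized to vehicle-treated cultures.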

[4] = NCI Yeast Anticancer Drug Screen. Data for the rad50 strain (AID 155);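 also: 0% = growth of vehicle-only cultures of the same strain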; conditions: S. cerevisiae rad50 strain growth inhibition, active compounds read high
How it was run: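 Relative growth inhibition (compound vs vehicle) was measured in yeast with a defined repair-gene alteration.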

[5] = NCI Yeast Anticancer Drug Screen. Data for the mec2-1 strain (AID 157); conditions: S. cerevisiae mec2-1 strain, active compounds read high
How it was run: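 Using mec2-1 yeast: add compound, measure growth, express inhibition versus vehicle-treated cultures.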

[6] = NCI Yeast Anticancer Drug Screen. Data for the rad14 strain (AID 159);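 also: 0% = growth of vehicle-treated control cultures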; conditions: S. cerevisiae rad14 strain growth inhibition, active compounds read high
How it was run: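 Screen for anticancer potential: a yeast strain altered in DNA damage repair is grown with compound, and reduced growth is quantified against vehicle controls.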

[7] = NCI Yeast Anticancer Drug Screen. Data for the sgs1 mgt1 strain (AID 161);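 also: 0% = growth of cultures given vehicle only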; conditions: S. cerevisiae sgs1 mgt1 strain, active compounds read high
How it was run: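 Percent growth inhibition was derived by comparing compound-exposed mutant yeast with vehicle-exposed cultures. The strain carries alterations in DNA damage repair.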

[8] = NCI Yeast Anticancer Drug Screen. Data for the CLN2oe strain (AID 163);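 also: 0% = growth of vehicle-only control cultures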; conditions: S. cerevisiae CLN2oe strain, active compounds read high
How it was run: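 Whole-cell yeast growth assay. A strain engineered for altered cell-cycle control received compound, and inhibition relative to vehicle-treated cultures was recorded.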

[9] = NCI Yeast Anticancer Drug Screen. Data for the cln2 rad14 strain (AID 165);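 also: 0% = growth equal to vehicle treated cultures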; conditions: S. cerevisiae cln2 rad14 strain, active compounds read high
How it was run: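 Yeast strain cln2 rad14, bearing defects in cell cycle control and DNA repair, serves as the test system; values reflect growth inhibition compared with vehicle.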

[10] = NCI Yeast Anticancer Drug Screen. Data for the bub3 strain (AID 167); conditions: S. cerevisiae bub3 mutant strain, active compounds read high
How it was run: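 Screening used yeast with an engineered genetic alteration affecting cell cycle control. Compound-exposed cultures were compared with vehicle cultures, and reduced growth was taken as inhibition.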

[11] = NCI Yeast Anticancer Drug Screen. Data for the wt2 strain (AID 169);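 also: 0% = growth of vehicle-treated yeast cultures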; conditions: S. cerevisiae wt2 strain growth inhibition, active compounds read high
How it was run: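 Treated yeast vs. vehicle-treated yeast: growth inhibition determined.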

[12] = NCI Yeast Anticancer Drug Screen. Data for the mlh1 strain (AID 171);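 also: 0% = growth of vehicle-treated control cultures of the same strain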; conditions: S. cerevisiae mlh1 strain growth inhibition, active compounds read high
How it was run: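 A yeast strain with a defined genetic lesion serves as the test organism. Cultures receive compound or vehicle, and growth is measured.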

[13] = NCI Yeast Anticancer Drug Screen. Data for the sgs1 strain (AID 173);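 also: 0% = growth of vehicle-only control cultures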; conditions: S. cerevisiae sgs1 mutant, active compounds read high
How it was run: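 A genetically defined yeast mutant is incubated with the test compound, and its growth is compared to that of the same strain given vehicle.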

[14] = NCI Yeast Anticancer Drug Screen. Data for the mlh1 rad18 strain (AID 175); conditions: S. cerevisiae mlh1 rad18 strain growth inhibition, active compounds read high
How it was run: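 Steps: expose repair-defective yeast to compound; measure growth; express inhibition against vehicle-treated controls.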

[15] = NCI Yeast Anticancer Drug Screen. Data for the rad18 strain (AID 177); conditions: S. cerevisiae rad18 mutant growth inhibition, active compounds read high
How it was run: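 Measured value is growth inhibition of a yeast strain bearing a DNA repair alteration, referenced to vehicle-treated cells.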

[16] = at 5.0 µM (retest, dose inferred, filed as 0.5)
[17] = at 50.0 µM (retest, dose inferred, filed as 5.0)

Measured: growth inhibition

Cc1nc(-c2ccccc2)c(-c2ccccc2)s1
active: [1]; at 100.0 µM 98% | [3]; at 33.0 µM 95% | [3]; at 100.0 µM 99% | [4]; [16] 98% | [4]; at 33.0 µM 77% | [4]; [17] 100% | [4]; at 50.0 µM 84.4% | [4]; at 100.0 µM 97% | [5]; [16] 96% | [5]; [17] 100% | [5]; at 50.0 µM 84.5% | [5]; at 100.0 µM 97% | [6]; at 33.0 µM 84% | [6]; at 100.0 µM 97% | [7]; [17] 100% | [7]; at 50.0 µM 88.4% | [8]; at 100.0 µM 96% | [9]; [16] 71% | [9]; [17] 101% | [10]; at 33.0 µM 78% | [10]; [17] 101% | [10]; at 50.0 µM 84.5% | [10]; at 100.0 µM 98% | [11]; at 33.0 µM 81% | [11]; at 100.0 µM 97% | [12]; at 33.0 µM 87% | [12]; at 100.0 µM 97% | [13]; at 33.0 µM 86% | [13]; at 100.0 µM 98% | [14]; [16] 100% | [14]; [17] 100% | [14]; at 50.0 µM 86.5% | [15]; at 100.0 µM 94%
inactive: [1]; at 1.2 µM 23% | [1]; at 3.7 µM 0% | [1]; at 11.0 µM 17% | [1]; at 33.0 µM 68% | [2]; at 1.2 µM -24% | [2]; at 3.7 µM 4% | [2]; at 11.0 µM 29% | [2]; at 33.0 µM 50% | [2]; at 100.0 µM 65% | [3]; at 1.2 µM 24% | [3]; at 3.7 µM 8% | [3]; at 11.0 µM 44% | [4]; at 1.2 µM -29% | [4]; at 3.7 µM -24% | [4]; at 11.0 µM -19% | [5]; at 1.2 µM 3% | [5]; at 3.7 µM 26% | [5]; at 11.0 µM 24% | [5]; at 33.0 µM 67% | [6]; at 1.2 µM 9% | [6]; at 3.7 µM 10% | [6]; at 11.0 µM 7% | [7]; [16] -6% | [8]; at 1.2 µM -2% | [8]; at 3.7 µM -17% | [8]; at 11.0 µM 1% | [8]; at 33.0 µM 39% | [9]; at 50.0 µM 66.1% | [10]; at 1.2 µM 6% | [10]; at 3.7 µM 2% | [10]; [16] 8% | [10]; at 11.0 µM 22% | [11]; at 1.2 µM -38% | [11]; at 3.7 µM -16% | [11]; at 11.0 µM -20% | [12]; at 1.2 µM 29% | [12]; at 3.7 µM 16% | [12]; at 11.0 µM 41% | [13]; at 1.2 µM -11% | [13]; at 3.7 µM -1% | [13]; at 11.0 µM 6% | [15]; at 1.2 µM -10% | [15]; at 3.7 µM 8% | [15]; at 11.0 µM 6% | [15]; at 33.0 µM 67%
